Assay outcomes deposited in PubChem by National Center for Advancing Translational Sciences (NCATS).
A selection: hits, their analogues and other compounds. The true share with any hit is near 5.8%.
MCF10A rerep – A quantitative high throughput screen for small molecules that induce DNA re-replication in MCF 10a normal breast cells | MCF 10A DNA re-replication, Hoechst nuclear intensity, 48 h | hit rate 2.9% among 350,000 | AID 624296, 2012 | Potency, µM (top dose mostly 46.1 µM), hits mostly activators; note: nearly all actives have a fitted effect of over 50% in size
PINK1 modulator – A Quantitative High throughput Screen to Identify Chemical Modulators of PINK1 Expression. PINK1 immunofluorescence, high-content cytometry, 24 h. Potency, µM (top dose mostly 76.6 µM), actives largely listed as activators. hit rate 0.2% among 410,000. AID 624263, 2012; active = well fitted activation curve with a large enough effect; inconclusive = small, poorly fitted or top-dose-only effect; cell line not stated here; note: nearly all actives have a fitted effect of over 65% in size
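A stable cell line was treated with compounds at 5 concentrations for 24 hours, with CCCP as control. PINK1 levels and mitochondrial localization were measured by immunofluorescence with mitochondrial, cell and nuclear markers after fixation, read by laser-scanning cytometry.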
ALOX12 inh – Primary qHTS assay for inhibitors of human arachidonate 12S-lipoxygenase (ALOX12): Round 2; AID 1671190, 2021; purified 12hLO, xylenol orange hydroperoxide absorbance; Potency, µM (highest dose often 108 µM), most hits filed as inhibitors; hit rate 1.1% among 580,000; Polyunsaturated fatty acid lipoxygenase ALOX12 (Homo sapiens), P18054
Target sequence (P18054 whole entry, looked up): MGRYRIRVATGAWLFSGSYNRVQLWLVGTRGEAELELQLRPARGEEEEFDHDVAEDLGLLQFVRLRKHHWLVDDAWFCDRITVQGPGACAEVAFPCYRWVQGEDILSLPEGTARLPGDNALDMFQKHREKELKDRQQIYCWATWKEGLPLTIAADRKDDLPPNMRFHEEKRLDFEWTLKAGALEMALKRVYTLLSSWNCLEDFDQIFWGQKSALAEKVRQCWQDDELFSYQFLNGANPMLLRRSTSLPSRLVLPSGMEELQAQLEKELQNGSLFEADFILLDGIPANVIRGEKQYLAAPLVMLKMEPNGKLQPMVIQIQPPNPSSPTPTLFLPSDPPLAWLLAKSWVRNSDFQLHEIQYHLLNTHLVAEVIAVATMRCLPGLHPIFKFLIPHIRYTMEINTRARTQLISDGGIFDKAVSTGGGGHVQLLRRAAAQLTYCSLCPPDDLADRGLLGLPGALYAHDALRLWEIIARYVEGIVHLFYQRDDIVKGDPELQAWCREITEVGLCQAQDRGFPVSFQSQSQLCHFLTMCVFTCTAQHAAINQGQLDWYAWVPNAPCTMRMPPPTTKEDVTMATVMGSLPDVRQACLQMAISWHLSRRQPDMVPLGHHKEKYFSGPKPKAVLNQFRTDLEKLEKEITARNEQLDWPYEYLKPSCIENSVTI
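Purified human 12hLO at 150 nM in 25 mM Hepes, 0.01% Triton X-100, pH 7.0, preincubated 15 min at room temperature with compound. Reaction started with 40 uM arachidonic acid, 30 min at room temperature. Hydroperoxide measured by Fe-xylenol orange, 573/405 nm absorbance ratio.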
KB-3-1 tox – qHTS assay for MDR1-selective chemotherapeutics: Primary screen using the parental adenocarcinoma cell KB-3-1; Potency, µM (top dose mostly 46.1 µM), hits mostly cytotoxic; KB-3-1 viability, CellTiter-Glo ATP luminescence, 72 h; hit rate 1.4% among 400,000; note: nearly all actives have a fitted effect of over 60% in size
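Cells are dispensed, compounds pinned in, plates held at 37 °C for 72 h, then CellTiter-Glo is added and luminescence read after 10 minutes. Cell line: parental KB-3-1 in phenol-red-free DMEM, 10% FBS.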
SW480 rereplic – A quantitative high throughput screen for small molecules that induce DNA re-replication in SW480 colon adenocarcinoma cells; hit rate 1.8% among 340,000; Potency, µM (top dose mostly 46.1 µM), usual class: activators; SW480 DNA re-replication, Hoechst DNA content imaging, 48 h; note: nearly all actives have a fitted effect of over 55% in size
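Cells (250 per well) received 23 nL compound or DMSO by pin tool and were kept 48 hr at 37 C, 5% CO2. Nuclei were then stained with Hoechst for 40 min and scanned for DNA content.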
KB-V1 cytotox – qHTS assay for MDR1-selective chemotherapeutics: Primary screen using the drug-selected MDR subline cells KB-V1. hit rate 3.4% among 400,000. KB-V1 MDR cells viability, CellTiter-Glo, 72 h. Potency, µM (series often up to 46.1 µM), usual class: cytotoxic; note: nearly all actives have a fitted effect of over 60% in size
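Cells of the MDR subline KB-V1 are plated, dosed with compound at multiple concentrations, and incubated 72 h at 37 degrees C; CellTiter-Glo is then added and luminescence read after 10 min.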
A number is an active result; . = inactive; ? = inconclusive; / = no result shown; ! = not active in a repeat; [ ] = remark or other dose. Unless noted, calls come from the whole dose curve; as a rule, active = well fitted curve in the direction sought with a large enough effect; inconclusive = small, poorly fitted or top-dose-only effect, or another doubt; inactive = no such curve, though single readings can be large; an effect the other way counts as inactive or inconclusive.

SMILES	MCF10A rerep	PINK1 modulator	ALOX12 inh	KB-3-1 tox	SW480 rereplic	KB-V1 cytotox
CCOC(=O)C1CCCN(C(=O)C2CCN(S(=O)(=O)c3cccs3)CC2)C1 (stereo unspecified)	.	.	.	21µM	.	.
CC(=Nc1ccccc1)C1=C(O)C(Cc2ccc(O)cc2)NC1=O (stereo unspecified)	0.46µM	.	.	0.21µM	0.13µM	?
CC(C)c1ccc(N(C(=O)c2snc(C(N)=O)c2N)C(C(=O)NCC2CCCO2)c2ccc(N(C)C)cc2)cc1 (stereo unspecified)	?	.	.	?	.	21µM
O=C(Nc1nnc(SCc2ccc(F)cc2)s1)c1cccnc1Cl	.	.	.	.	.	.
Nc1ncnc2c1ncn2C=C=CCO	/	/	.	/	/	/
O=C(c1cc([N+](=O)[O-])ccc1N1CCOCC1)N1CCCCC1	.	.	.	?	.	.
CCOC(=O)/C=c1\s/c(=C\c2ccc3c(c2)OCCO3)c(=O)n1CC(=O)NCC1CCCO1 (stereo unspecified)	?	.	.	.	.	.
O=C(O)COc1ccc(/C=C/C(=O)c2ccc3ccccc3c2)cc1	18µM	.	/	?	.	.
O=C(NCc1ccc(Cl)cc1)[C@@H]1Cc2nc[nH]c2CN1C(=O)NC1CCCCC1	/	/	.	/	/	/
O=C1C(=O)c2ccccc2C([O-])=C1[n+]1ccccc1	.	.	.	.	.	.
CCc1noc(C)c1C(=O)N1CCN(c2cccc(C)c2C)CC1	.	.	.	?	.	?
CCCC(OC(=O)c1cc(C)nc2ccccc12)C(=O)Nc1cc(C)on1 (stereo unspecified)	/	/	.	/	/	/
O=[N+]([O-])/C=C\c1ccc(N2CCCC2)c(F)c1	18.4µM	.	/	?	18.4µM	?
O=C(NCc1ccncc1)c1ccc2ccccc2n1	/	/	.	/	/	/
CC(Oc1ccc(C(=O)c2ccccc2)cc1)C(=O)N1CCc2ccccc21 (stereo unspecified)	/	/	.	/	/	/
CC(=O)Nc1sc2c(c1-c1nc3ccccc3s1)CN(C(C)C)CC2	?	.	.	?	2.6µM	?
Cc1ccc(OCC(=O)Nc2ccc(F)cc2)c([N+](=O)[O-])n1	.	.	.	.	.	?
Cc1cc(Cl)c(S(=O)(=O)Nc2cc(S(=O)(=O)N3CCOCC3)ccc2F)cc1OCC(N)=O	0.65µM	.	.	.	.	.
COc1ccc(NC(=O)c2cccc(S(=O)(=O)Nc3ccc(Br)cc3)c2)cn1	?	14.1µM	?	11.6µM	.	?
O=C(NC(=S)Nc1nc2ccccc2s1)c1ccco1	.	.	.	.	.	?
COc1ccc(-c2cn[nH]c2-c2ccc(OCc3ccccc3F)cc2O)cc1OC	?	.	?	?	?	18µM
CC1(C)Oc2ccc3ccc(=O)oc3c2/C(=C/Nc2cccc(O)c2)C1=O	11.6µM	.	?	.	?	?
CCCn1c(Cn2ccnc2C)nc2cc(NC(=O)COc3ccc(OC)cc3)ccc21	/	/	.	/	/	/
COc1ccc(C(C)NC(=O)C2(c3ccc(NS(C)(=O)=O)cc3)CCCCC2)cc1 (stereo unspecified)	/	/	.	/	/	/
CCN(CCNC(=O)C1CCN(Cc2nc(-c3cccc(Cl)c3)oc2C)CC1)c1ccccc1	?	.	.	?	?	2.59µM
SMILES	MCF10A rerep	PINK1 modulator	ALOX12 inh	KB-3-1 tox	SW480 rereplic	KB-V1 cytotox
COc1ccc(NC(=O)N2CCc3c(C(=O)NCCN4CCCCCC4)cccc32)cc1	/	/	.	/	/	/
C[C@H](NC(=O)c1[nH]cnc1C(=O)Nc1ccccc1F)c1ccccc1	/	.	.	?	/	18.4µM
COc1ccc(N2C(=O)CS(=O)(=O)C23C(=O)N(Cc2c(F)cccc2Cl)c2ccccc23)cc1 (stereo unspecified)	/	.	.	.	/	.
CC1(C)CC(=O)C(C2C3=C(CC(C)(C)CC3=O)Oc3c(Br)cc(Br)cc32)=C(O)C1 (stereo unspecified)	.	22µM	?	?	.	?
O=S(=O)(Nc1nc2ccccc2nc1NC1CCCC1)c1ccc2c(c1)OCCO2	/	/	.	/	/	/
Cc1cc(C)c(C)c(OCCOCCN2CCOCC2)c1	.	.	.	.	.	.
c1ccc(Cn2nnc3c(Nc4ccc5c(c4)OCO5)nc(C4CC4)nc32)cc1	10µM	?	.	.	.	.
CN(c1ccccc1)S(=O)(=O)c1cc(C(=O)OCC(=O)c2c(N)n(C)c(=O)n(C)c2=O)ccc1Cl	.	.	.	.	.	16µM
COc1ccc(CCNC(=O)c2cccc(C(=O)NCCc3ccc(OC)cc3)n2)cc1	.	.	?	.	.	18.4µM
COc1ccc(OC)c(NC(=O)C2CC(=O)Nc3c(-c4ccccc4OC)cnn32)c1 (stereo unspecified)	/	/	.	/	/	/
CC1(C)N=C(N)N=C(N)N1c1cccc(C#N)c1	.	.	.	16µM	?	.
CCN1CCN(C(=S)c2ccc(Cl)c(Cl)c2)CC1	.	.	.	.	.	14.6µM
O=C(/C=C/Nc1ccc(Oc2ccccc2)cc1)c1ccc(F)cc1	/	/	.	/	/	/
O=C(Nc1ccc(F)cc1F)c1cc(-c2ccco2)nc2ccccc12	.	.	10µM!	.	.	.
CN1CCN(c2ccc(NC(=O)CSc3nnnn3-c3ccccc3Cl)cc2)CC1	?	.	.	.	21µM	.
COc1ccc2c(CN(C)CCOc3cc(C)cc(C)c3)cc(=O)oc2c1	/	/	.	/	/	/
CCCCc1oc2ccc(NS(C)(=O)=O)cc2c1C(=O)c1ccc(OCCCN(CCCC)CCCC)cc1	/	/	40µM!	/	/	/
COc1ccc(C(C)=O)cc1CSc1nnnn1-c1ccc(O)cc1	.	.	.	.	.	?
COc1ccccc1N1CCN(CCC(=O)Nc2ccc3c(c2)OCO3)CC1	.	.	.	.	.	21µM
CC(=O)Nc1cccc(C(=O)Nc2ccccc2N2CCOCC2)c1	?	.	.	16µM	?	15µM
COc1ccc(-c2[nH]ncc2-c2ccc(Cl)cc2)c(O)c1	?	.	.	.	.	.
CCC(c1nnnn1-c1ccc2c(c1)OCCO2)N1CCN(c2ncccc2C(F)(F)F)CC1 (stereo unspecified)	/	.	.	?	/	?
Cc1ccc(C)c(OCCn2cc(C(=O)C(F)(F)F)c3cc(Br)ccc32)c1	/	/	.	/	/	/
Cc1onc(-c2c(F)cccc2Cl)c1C(=O)Nc1cccc(Cn2cccn2)c1	.	.	.	.	.	21µM
CCOC(=O)c1cnc2ccc(OC)cc2c1NCc1ccccc1	.	.	.	.	.	3.7µM
